Results filed as inconclusive are left out. Values without a mark were called inactive. Calls of active or inactive are those of the source. Unless noted, calls come from the whole dose curve; as a rule, active = well fitted curve in the direction sought with a large enough effect in the repeat runs; inconclusive = weak or mixed curves; inactive = no such curve, though single readings can be large; an effect the other way counts as inactive or inconclusive.

Assay [1] is described as follows: qHTS assay to identify small molecule antagonists of the thyroid receptor (TR) signaling pathway - cell viability counter screen (AID 743064). Note: nearly all actives have a fitted effect of over 50% in size. Summed up: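 Same-well viability check: GH3.TRE-Luc cells stimulated with 1 nM T3 alongside test compound for 23.5 h, followed by CellTiter-Fluor fluorescence.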
(qHTS replaces the single test concentration by a dilution series.)

A short description of assay [2]: qHTS assay to identify small molecule antagonists of the thyroid receptor (TR) signaling pathway (AID 743065). Note: series mostly up to about 70 µM; nearly all actives have a fitted effect of over 55% in size. Summed up:
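Antagonism measured as loss of luciferase signal in GH3 cells stably carrying a TRE-luciferase reporter, co-treated with compound and T3 (1 nM final) for 23.5 h at 37 C. Viability was read in the same well by CellTiter-Fluor.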

Assay [3] relates to thyroid hormone receptor (rat, GH3 cells). Put plainly: qHTS assay to identify small molecule agonists of the thyroid receptor (TR) signaling pathway (AID 743066; calls by dose curve).
For assay [4], the target named is Estrogen receptor (Homo sapiens) (UniProt P03372). Nature of the assay: qHTS assay to identify small molecule antagonists of the estrogen receptor alpha (ER-alpha) signaling pathway (AID 743069; active = well fitted curve in the direction sought with a large enough effect in the signal ratio in the repeat runs, not every such curve was filed as active; the % refers to the signal ratio). Summed up: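 Compound effects are measured against 17beta-estradiol stimulation in HEK293 cells with a UAS-controlled beta-lactamase reporter for ER-alpha. Exposure lasts 18 hr at 37C; LiveBLAzer B/G FRET substrate follows for 2 hr at room temperature.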

A short description of assay [5]: qHTS assay to identify small molecule antagonists of the estrogen receptor alpha (ER-alpha) signaling pathway - cell viability counter screen (AID 743074; calls by dose curve;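 note: HEK293 cells carrying ER-alpha-UAS-bla reporter stimulated with 17beta-estradiol; nearly all actives have a fitted effect of over 45% in size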).
In assay [6] the target is Estrogen receptor (Homo sapiens) (UniProt P03372). Put plainly: qHTS assay to identify small molecule agonists of the estrogen receptor alpha (ER-alpha) signaling pathway (AID 743075; calls by dose curve).
Assay [7] is described as follows: qHTS assay to identify small molecule antagonists of the estrogen receptor alpha (ER-alpha) signaling pathway using the BG1 cell line (AID 743080; calls by dose curve;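 note: BG1 cells stimulated with 17beta-estradiol alongside compound; series mostly up to about 70 µM; nearly all actives have a fitted effect of over 25% in size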). Summed up: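 After 5 days in phenol-red-free 10% charcoal-stripped FBS medium, BG1-Luc-4E2 cells were seeded, left 24 h at 37 C, co-treated with compounds and 17beta-estradiol for 21.5 h, then assayed for viability and luciferase.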

The nature of assay [8]: qHTS assay to identify small molecule antagonists of the estrogen receptor alpha (ER-alpha) signaling pathway using the BG1 cell line - cell viability counter screen (AID 743081).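 Note: compound given together with 17beta-estradiol as the ER stimulus; series mostly up to about 70 µM; nearly all actives have a fitted effect of over 45% in size.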
For a further assay, the target named is Aromatase (Homo sapiens) (UniProt P11511). Nature of the assay: qHTS assay to identify aromatase inhibitors (AID 743083). Note: series mostly up to about 70 µM; nearly all actives have a fitted effect of over 55% in size.
In assay [9] the target is Estrogen receptor (Homo sapiens) (UniProt P03372). Nature of the assay: qHTS assay to identify small molecule agonists of the estrogen receptor alpha (ER-alpha) signaling pathway using the BG1 cell line (AID 743079). Note: nearly all actives have a fitted effect of over 20% in size. Note: potency is the fitted concentration of half-maximal effect.

Aromatase (Homo sapiens), sequence (P11511 whole entry, looked up): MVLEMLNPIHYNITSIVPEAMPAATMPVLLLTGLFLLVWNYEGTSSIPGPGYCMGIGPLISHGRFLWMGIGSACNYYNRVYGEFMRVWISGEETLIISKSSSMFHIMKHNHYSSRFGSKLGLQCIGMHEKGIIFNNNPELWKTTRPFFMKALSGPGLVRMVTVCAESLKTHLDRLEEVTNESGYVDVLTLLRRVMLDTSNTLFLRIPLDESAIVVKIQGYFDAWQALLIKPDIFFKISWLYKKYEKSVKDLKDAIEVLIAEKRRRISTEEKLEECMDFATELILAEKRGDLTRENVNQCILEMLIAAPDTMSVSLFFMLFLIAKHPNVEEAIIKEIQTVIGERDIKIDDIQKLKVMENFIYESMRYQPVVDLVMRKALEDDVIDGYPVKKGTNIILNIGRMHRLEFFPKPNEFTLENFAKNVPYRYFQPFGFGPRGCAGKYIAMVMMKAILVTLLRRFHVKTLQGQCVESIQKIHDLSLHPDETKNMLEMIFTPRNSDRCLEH
Estrogen receptor (Homo sapiens), sequence (P03372 whole entry, looked up): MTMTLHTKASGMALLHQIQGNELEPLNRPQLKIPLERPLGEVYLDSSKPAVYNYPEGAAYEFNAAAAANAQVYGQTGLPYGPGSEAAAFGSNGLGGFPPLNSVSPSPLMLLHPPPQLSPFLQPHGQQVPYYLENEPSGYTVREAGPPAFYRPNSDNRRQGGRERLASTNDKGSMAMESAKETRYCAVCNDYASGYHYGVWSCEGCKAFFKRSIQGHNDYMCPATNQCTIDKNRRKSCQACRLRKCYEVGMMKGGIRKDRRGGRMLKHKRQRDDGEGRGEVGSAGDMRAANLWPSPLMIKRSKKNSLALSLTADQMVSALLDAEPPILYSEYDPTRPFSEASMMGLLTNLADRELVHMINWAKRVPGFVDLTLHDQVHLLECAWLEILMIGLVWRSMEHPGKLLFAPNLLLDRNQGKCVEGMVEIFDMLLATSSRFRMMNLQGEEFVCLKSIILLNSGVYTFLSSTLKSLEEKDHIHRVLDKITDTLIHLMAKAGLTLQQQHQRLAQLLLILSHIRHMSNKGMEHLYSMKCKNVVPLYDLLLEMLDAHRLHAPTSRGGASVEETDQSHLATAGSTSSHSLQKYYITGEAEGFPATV

Consider `Cc1ccc2c(c1)OCC(=O)CO2`, for which the Potency result (in [1]; in assay [2]; in assay [7]; in the assay with Aromatase (Homo sapiens)) was “inactive” each time. The call in assay [3], in assay [4], in assay [5], in assay [6] and in assay [8] was inactive.
`COc1ccc(S(=O)(=O)N2c3ccc(Cl)cc3[C@@](O)(c3ccccc3Cl)[C@H]2C(=O)N2CCC[C@@H]2C(N)=O)cc1OC`: the Potency result (in [1]; in [2]; in [9]; in assay [7]; with Aromatase (Homo sapiens)) was “inactive” throughout. In addition, the compound was classed as inactive in assay [3], in assay [4], in [5], in assay [6] and in [8].
Consider `CC(C)=O`, for which the Potency entry (in assay [1]; in assay [2]; in [9]; in assay [7]; in the assay with Aromatase (Homo sapiens)) was “inactive” throughout. Further, the compound was called inactive in assay [3], in assay [4], in [5], in [6] and in [8].
For `O=S(=O)(O)c1cc(O)c2ccc(Nc3ccccc3)cc2c1`, the Potency entry (in assay [1]; in [2]; in [7]; with Aromatase (Homo sapiens)) was “inactive” in each case. The call in assay [3], in [4], in [5], in assay [6] and in assay [8] was inactive.
For the compound `C=C1CC/C=C(\C)CC[C@@H]2[C@@H]1CC2(C)C`, the Potency entry (in assay [1]; in assay [2]; in [9]; in assay [7]; in the assay with Aromatase (Homo sapiens)) was “inactive” throughout. The outcome in assay [3], in assay [4], in [5], in assay [6] and in assay [8] was inactive.
In the case of `CC(=C(CCOC(=O)C(C)C)SSC(CCOC(=O)C(C)C)=C(C)N(C=O)Cc1cnc(C)nc1N)N(C=O)Cc1cnc(C)nc1N`, the Potency entry (in [1]; in [2]; in assay [7]; with Aromatase (Homo sapiens)) was “inactive” each time. The call in assay [3], in assay [4], in assay [5], in assay [6] and in assay [8] was inactive.
In the case of `CC(=O)NCCCCCC(=O)O`, the Potency entry (in assay [1]; in [2]; in assay [9]; in assay [7]; with Aromatase (Homo sapiens)) was “inactive” in each case. Further, the outcome in [3], in assay [4], in assay [5], in [6] and in assay [8] was inactive.
As to `CCN(C)C(=O)Oc1cccc([C@H](C)N(C)C)c1`, the Potency entry (in [1]; in [2]; in assay [9]; in assay [7]; in the assay with Aromatase (Homo sapiens)) was “inactive” in each case. Besides, the compound was called inactive in [3], in assay [4], in assay [5], in assay [6] and in assay [8].
Take `COCCOCCOCCOCCO`: the Potency result (in assay [1]; in [2]; in assay [9]; in assay [7]; in the assay with Aromatase (Homo sapiens)) was “inactive” throughout. For the same compound, the compound was classed as inactive in [3], in [4], in assay [5], in [6] and in [8].
Turning to `CCOC(=O)c1ccc(OC(=O)CCCCCN=C(N)N)cc1`, the Potency entry (in assay [1]; in assay [2]; in [7]; with Aromatase (Homo sapiens)) was “inactive” throughout. The compound was classed as inactive in assay [3], in assay [4], in [5], in assay [6] and in assay [8]. For the same compound, the Potency in assay [9] was 14.3 µM (active).
For the compound `CCOC(=O)c1ncn2c1CN(C)C(=O)c1cc(F)ccc1-2`, the Potency entry (in [1]; in assay [2]; in [9]; in assay [7]; in the assay with Aromatase (Homo sapiens)) was “inactive” throughout. Moreover, the compound was classed as inactive in assay [3], in assay [4], in [5], in [6] and in [8].
Take `CC(=O)OC(C)OC(=O)C(C)c1ccc(-c2ccccc2)c(F)c1` (stereo unspecified): the Potency entry (in assay [1]; in [2]; in assay [9]; in [7]; with Aromatase (Homo sapiens)) was “inactive” throughout. The call in [3], in assay [4], in assay [5], in assay [6] and in [8] was inactive.
For the compound `CCCC(=O)C(C)=O`, the Potency entry (in assay [1]; in assay [2]; in assay [9]; in assay [7]; in the assay with Aromatase (Homo sapiens)) was “inactive” throughout. Moreover, the result in assay [3], in [4], in [5], in assay [6] and in assay [8] was inactive.
As to `COc1cc(C(=S)N2CCOCC2)cc(OC)c1OC`, the Potency entry (in assay [1]; in assay [2]; in assay [9]; in [7]; with Aromatase (Homo sapiens)) was “inactive” each time. Also, the outcome in assay [3], in [4], in [5], in assay [6] and in assay [8] was inactive.
For the compound `O=C1c2ccccc2C(=O)C1c1ccccc1`, the Potency result (in assay [1]; in assay [2]; in assay [9]; in [7]; with Aromatase (Homo sapiens)) was “inactive” in each case. Besides, the result in assay [3], in [4], in assay [5], in assay [6] and in [8] was inactive.
With `CC(=O)CCCCn1c(=O)c2c(ncn2C)n(C)c1=O`, the Potency result (in assay [1]; in assay [2]; in assay [9]; in assay [7]; in the assay with Aromatase (Homo sapiens)) was “inactive” throughout. Also, the result in assay [3], in [4], in assay [5], in assay [6] and in [8] was inactive.
Take `CC(C)N(c1ccccc1)C(C)C`: the Potency entry (in [1]; in assay [2]; in assay [9]; in assay [7]; in the assay with Aromatase (Homo sapiens)) was “inactive” in each case. The call in [3], in assay [4], in [5], in assay [6] and in [8] was inactive.
Consider `O=C(O)CCSSCCC(=O)O`, for which the Potency entry (in assay [1]; in assay [2]; in assay [9]; in assay [7]; with Aromatase (Homo sapiens)) was “inactive” throughout. Further, the compound was classed as inactive in assay [3], in assay [4], in assay [5], in assay [6] and in assay [8].
In the case of `C[C@@H](O)[C@H]1C(=O)N2C(C(=O)O)=C(SCCN=CN)C[C@H]12`, the Potency entry (in assay [1]; in assay [2]; in assay [9]; in assay [7]; with Aromatase (Homo sapiens)) was “inactive” in each case. Besides, the outcome in assay [3], in [4], in [5], in assay [6] and in assay [8] was inactive.
Regarding `Nc1ccc(S(=O)(=O)Nc2ccc(Cl)nn2)cc1`, the Potency entry (in assay [1]; in assay [2]; in assay [9]; in assay [7]; with Aromatase (Homo sapiens)) was “inactive” each time. The outcome in assay [3], in assay [4], in assay [5], in assay [6] and in assay [8] was inactive.
With `O=C(O)C(=O)Cc1ccccc1`, the Potency result (in [1]; in assay [2]; in [9]; in assay [7]; with Aromatase (Homo sapiens)) was “inactive” each time. The result in assay [3], in assay [4], in [5], in assay [6] and in [8] was inactive.
In the case of `C=C(C)C(=O)OCC(C)(C)COC(=O)C(=C)C`, the Potency entry (in assay [1]; in assay [2]; in [9]; in [7]; in the assay with Aromatase (Homo sapiens)) was “inactive” in each case. Besides, the compound was classed as inactive in assay [3], in assay [4], in assay [5], in [6] and in [8].
Take `COCCOCCOCCOCCOCCO`: the Potency result (in assay [1]; in assay [2]; with Aromatase (Homo sapiens)) was “inactive” in each case. For the same compound, the outcome in assay [3], in [5] and in assay [8] was inactive.
With `O=C(/N=N/C(=O)OCc1ccccc1)OCc1ccccc1`, the Potency entry (in assay [1]; in assay [2]; with Aromatase (Homo sapiens)) was “inactive” in each case. Moreover, the compound was called inactive in assay [3], in assay [4], in assay [6] and in [8].
For the compound `N[C@@H](COP(=O)(O)O)C(=O)O`, the Potency entry (in [1]; in assay [2]; in the assay with Aromatase (Homo sapiens)) was “inactive” throughout. For the same compound, the outcome in assay [3], in assay [5] and in [8] was inactive.

The values are drawn from PubChem BioAssay (Tox21).
